Assay results published in PubChem BioAssay (NCI).
This is part of a sample that, as a whole, favours compounds with a hit. Of some 79,000 tested, about 15% had one in any assay. Unmarked numbers belong to inactive results. Calls of active or inactive are those of the source. Rule as the data show it: active = growth inhibition above about 70%; inactive = the rest.

Assays:
[1] = NCI Yeast Anticancer Drug Screen. Data for the rad50 strain (AID 155);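 also: 0% = growth of vehicle-only cultures of the same strain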; conditions: S. cerevisiae rad50 strain growth inhibition, hits give high values
Summary of the method: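 Genetically altered yeast (DNA repair pathway); compound treatment; growth inhibition vs vehicle ctrl.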

[2] = NCI Yeast Anticancer Drug Screen. Data for the mec2-1 strain (AID 157); conditions: S. cerevisiae mec2-1 strain, hits give high values
Summary of the method: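 Growth inhibition is read against vehicle-treated controls after compound exposure of the mec2-1 yeast strain, which is defective in DNA damage repair or cell cycle control.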

[3] = NCI Yeast Anticancer Drug Screen. Data for the sgs1 mgt1 strain (AID 161);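 also: 0% = growth of cultures given vehicle only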; conditions: S. cerevisiae sgs1 mgt1 strain, hits give high values
Summary of the method: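 Percent growth inhibition was derived by comparing compound-exposed mutant yeast with vehicle-exposed cultures. The strain carries alterations in DNA damage repair.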

[4] = NCI Yeast Anticancer Drug Screen. Data for the cln2 rad14 strain (AID 165);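 also: 0% = growth equal to vehicle treated cultures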; conditions: S. cerevisiae cln2 rad14 strain, hits give high values
Summary of the method: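 Growth inhibition, relative to vehicle-treated controls, is the read-out. The test organism is a yeast strain with defined genetic alterations, cln2 rad14.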

[5] = NCI Yeast Anticancer Drug Screen. Data for the bub3 strain (AID 167); conditions: S. cerevisiae bub3 mutant strain, hits give high values
Summary of the method: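 Yeast carrying a defined mutation is treated with each compound, and growth is compared with that of vehicle-exposed cells to give inhibition.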

[6] = NCI Yeast Anticancer Drug Screen. Data for the wt2 strain (AID 169);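 also: 0% = growth of vehicle-treated yeast cultures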; conditions: S. cerevisiae wt2 strain growth inhibition, hits give high values
Summary of the method: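 Compound exposure of yeast; growth compared with vehicle controls; inhibition reported.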

[7] = NCI Yeast Anticancer Drug Screen. Data for the mlh1 rad18 strain (AID 175); conditions: S. cerevisiae mlh1 rad18 strain growth inhibition, hits give high values
Summary of the method: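 Cells of a genetically altered yeast strain, deficient in DNA damage repair, were treated with compound. Their growth was then compared with that of vehicle-treated cultures to give inhibition.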

[8] = at 5.0 µM (retest, dose inferred, filed as 0.5)
[9] = at 50.0 µM (retest, dose inferred, filed as 5.0)

With `CCC(C)c1ccc(O)c(C(C)CC)c1` (configuration not stated) the growth inhibition [1, 8] was 40%, the growth inhibition [1, 9] was 98% (active) and the growth inhibition ([1]; at 50.0 µM) was 58.9%. For the same compound, the growth inhibition [2, 8] was 57%, the growth inhibition [2, 9] was 98% (active) and the growth inhibition ([2]; at 50.0 µM) was 30.3%. For the same compound, the growth inhibition [3, 8] was -26%, the growth inhibition [3, 9] was 72% (active) and the growth inhibition ([3]; at 50.0 µM) was 45.8%. The growth inhibition [4, 8] was 15%, the growth inhibition [4, 9] was 60% and the growth inhibition ([4]; at 50.0 µM) was 27.8%. The growth inhibition [5, 8] was 38%, the growth inhibition [5, 9] was 63% and the growth inhibition ([5]; at 50.0 µM) was 68.7%. The growth inhibition ([6]; at 1.2 µM) was -3%, the growth inhibition ([6]; at 3.7 µM) was -13% and the growth inhibition ([6]; at 11.0 µM) was -11%. For the same compound, the growth inhibition ([6]; at 33.0 µM) was -1%, the growth inhibition ([6]; at 100.0 µM) was 98% (active) and the growth inhibition [7, 8] was 44%. The growth inhibition [7, 9] was 99% (active) and the growth inhibition ([7]; at 50.0 µM) was 58.9%.
For `Cc1nc(N=C(N)N)nc2ccc3ccccc3c12`, the growth inhibition [1, 8] was 39%, the growth inhibition [1, 9] was 38% and the growth inhibition ([1]; at 50.0 µM) was 80.8% (active). The growth inhibition [2, 8] was 43%, the growth inhibition [2, 9] was 69% and the growth inhibition ([2]; at 50.0 µM) was 37.9%. The growth inhibition [3, 8] was -13%, the growth inhibition [3, 9] was 98% (active) and the growth inhibition ([3]; at 50.0 µM) was 64.7%. For the same compound, the growth inhibition [4, 8] was 62%, the growth inhibition [4, 9] was 99% (active) and the growth inhibition ([4]; at 50.0 µM) was 34.8%. For the same compound, the growth inhibition [5, 8] was -14%, the growth inhibition [5, 9] was 96% (active) and the growth inhibition ([5]; at 50.0 µM) was 63.9%. For the same compound, the growth inhibition ([6]; at 1.2 µM) was 6%, the growth inhibition ([6]; at 3.7 µM) was 12% and the growth inhibition ([6]; at 11.0 µM) was 0%. For the same compound, the growth inhibition ([6]; at 33.0 µM) was 30%, the growth inhibition ([6]; at 100.0 µM) was 97% (active) and the growth inhibition [7, 8] was 28%. The growth inhibition [7, 9] was 34% and the growth inhibition ([7]; at 50.0 µM) was 69.6%.
In the case of `CC[N+](C)(C)c1ccccc1`, the growth inhibition [1, 8] is reported as 42%, the growth inhibition [1, 9] is reported as 90% (active) and the growth inhibition ([1]; at 50.0 µM) is reported as 61.8%. For the same compound, the growth inhibition [2, 8] was 48%, the growth inhibition [2, 9] was 93% (active) and the growth inhibition ([2]; at 50.0 µM) was 26.7%. It also gave a growth inhibition [3, 8] of -40%, a growth inhibition [3, 9] of 1% and a growth inhibition ([3]; at 50.0 µM) of 48.2%. For the same compound, the growth inhibition [4, 8] was 46%, the growth inhibition [4, 9] was 24% and the growth inhibition ([4]; at 50.0 µM) was 17.9%. The growth inhibition [5, 8] was -1%, the growth inhibition [5, 9] was 28% and the growth inhibition ([5]; at 50.0 µM) was 74.2% (active). For the same compound, the growth inhibition ([6]; at 1.2 µM) was -24%, the growth inhibition ([6]; at 3.7 µM) was -23% and the growth inhibition ([6]; at 11.0 µM) was -25%. For the same compound, the growth inhibition ([6]; at 33.0 µM) was -16%, the growth inhibition ([6]; at 100.0 µM) was -24% and the growth inhibition [7, 8] was 45%. The growth inhibition [7, 9] was 82% (active) and the growth inhibition ([7]; at 50.0 µM) was 28.9%.
In the case of `Fc1ccc(/C=C2\COCC3=C2NC(=S)NC3c2ccc(F)cc2)cc1` (configuration not stated), the growth inhibition [1, 8] is reported as 32%, the growth inhibition [1, 9] is reported as 98% (active) and the growth inhibition ([1]; at 50.0 µM) is reported as 88.6% (active). For the same compound, the growth inhibition [2, 8] was 28%, the growth inhibition [2, 9] was 99% (active) and the growth inhibition ([2]; at 50.0 µM) was 93% (active). For the same compound, the growth inhibition [3, 8] was 72% (active), the growth inhibition [3, 9] was 99% (active) and the growth inhibition ([3]; at 50.0 µM) was 91.2% (active). The growth inhibition [4, 8] was 59%, the growth inhibition [4, 9] was 99% (active) and the growth inhibition ([4]; at 50.0 µM) was 90.5% (active). For the same compound, the growth inhibition [5, 8] was 77% (active), the growth inhibition [5, 9] was 100% (active) and the growth inhibition ([5]; at 50.0 µM) was 90.7% (active).
`CC(O)CN1CCN(CC(C)O)CC1.[I][Pt+2][I]` (configuration not stated) gave a growth inhibition [1, 8] of -5%, a growth inhibition [1, 9] of 27% and a growth inhibition ([1]; at 50.0 µM) of 59.7%. The growth inhibition [2, 8] was -295%, the growth inhibition [2, 9] was 11% and the growth inhibition ([2]; at 50.0 µM) was 37.2%. For the same compound, the growth inhibition [3, 8] was -1%, the growth inhibition [3, 9] was 16% and the growth inhibition ([3]; at 50.0 µM) was 78.9% (active). For the same compound, the growth inhibition [4, 8] was 2%, the growth inhibition [4, 9] was 7% and the growth inhibition ([4]; at 50.0 µM) was 17.9%. The growth inhibition [5, 8] was -1%, the growth inhibition [5, 9] was 2% and the growth inhibition ([5]; at 50.0 µM) was -2%.
For `CC(C)N1CSC(=S)N(Cc2ccccc2)C1`, the growth inhibition [1, 8] was 55%, the growth inhibition [1, 9] was 91% (active) and the growth inhibition ([1]; at 50.0 µM) was 77.7% (active). The growth inhibition [2, 8] was 46%, the growth inhibition [2, 9] was 92% (active) and the growth inhibition ([2]; at 50.0 µM) was 81.5% (active). The growth inhibition [3, 8] was -5%, the growth inhibition [3, 9] was 98% (active) and the growth inhibition ([3]; at 50.0 µM) was 46.3%. The growth inhibition [4, 8] was 56%, the growth inhibition [4, 9] was 92% (active) and the growth inhibition ([4]; at 50.0 µM) was 19.5%. The growth inhibition [5, 8] was 6%, the growth inhibition [5, 9] was 92% (active) and the growth inhibition ([5]; at 50.0 µM) was 88.2% (active). The growth inhibition ([6]; at 1.2 µM) was 0%, the growth inhibition ([6]; at 3.7 µM) was 7% and the growth inhibition ([6]; at 11.0 µM) was 23%. For the same compound, the growth inhibition ([6]; at 33.0 µM) was 55%, the growth inhibition ([6]; at 100.0 µM) was 67% and the growth inhibition [7, 8] was 30%. The growth inhibition [7, 9] was 66% and the growth inhibition ([7]; at 50.0 µM) was 59.5%.
With `Nc1ccccc1Oc1ccc(Cl)cc1Cl` the growth inhibition [1, 8] was 27%, the growth inhibition [1, 9] was 48% and the growth inhibition ([1]; at 50.0 µM) was 92% (active). The growth inhibition [2, 8] was 37%, the growth inhibition [2, 9] was 61% and the growth inhibition ([2]; at 50.0 µM) was 92.7% (active). For the same compound, the growth inhibition [3, 8] was -21%, the growth inhibition [3, 9] was 98% (active) and the growth inhibition ([3]; at 50.0 µM) was 93% (active). For the same compound, the growth inhibition [4, 8] was 22%, the growth inhibition [4, 9] was 98% (active) and the growth inhibition ([4]; at 50.0 µM) was 92.3% (active). The growth inhibition [5, 8] was -18%, the growth inhibition [5, 9] was 95% (active) and the growth inhibition ([5]; at 50.0 µM) was 92.3% (active). The growth inhibition ([6]; at 1.2 µM) was -3%, the growth inhibition ([6]; at 3.7 µM) was -16% and the growth inhibition ([6]; at 11.0 µM) was -8%. For the same compound, the growth inhibition ([6]; at 33.0 µM) was 95% (active), the growth inhibition ([6]; at 100.0 µM) was 99% (active) and the growth inhibition [7, 8] was 15%. The growth inhibition [7, 9] was 59% and the growth inhibition ([7]; at 50.0 µM) was 92% (active).
In the case of `CCCCCCCCCCNC1CC(OC2CC(O)(C(O)CO)Cc3c(O)c4c(c(O)c32)C(=O)c2c(OC)cccc2C4=O)OC(C)C1O` (configuration not stated), the growth inhibition [1, 8] is reported as 96% (active), the growth inhibition [1, 9] is reported as 97% (active) and the growth inhibition ([1]; at 50.0 µM) is reported as 85.8% (active). For the same compound, the growth inhibition [2, 8] was 99% (active), the growth inhibition [2, 9] was 98% (active) and the growth inhibition ([2]; at 50.0 µM) was 89.7% (active). For the same compound, the growth inhibition [3, 8] was 95% (active), the growth inhibition [3, 9] was 98% (active) and the growth inhibition ([3]; at 50.0 µM) was 90.2% (active). The growth inhibition [4, 8] was 80% (active), the growth inhibition [4, 9] was 96% (active) and the growth inhibition ([4]; at 50.0 µM) was 88.2% (active). The growth inhibition [5, 8] was 49%, the growth inhibition [5, 9] was 97% (active) and the growth inhibition ([5]; at 50.0 µM) was 87.8% (active). The growth inhibition [7, 8] was 99% (active) and the growth inhibition [7, 9] was 96% (active).
